Measured values as given in ChEMBL document CHEMBL1961873, “Compounds: GSK PKIS; Assays: Nanosyn kinase panel” (2012).

Tests used:
[1] = target: Serine/threonine-protein kinase pim-2 (Homo sapiens) (UniProt Q9P1W9); details: at 1 µM;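 also: each value is a mean of the inhibition measurements against the kinase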
[2] = target: Serine/threonine-protein kinase pim-3 (Homo sapiens) (UniProt Q86V86); details: at 0.1 µM
[3] = target: Serine/threonine-protein kinase pim-3 (Homo sapiens) (UniProt Q86V86); details: at 1 µM
[4] = target: T1, MAP kinase-activated protein kinase 5 (Homo sapiens) (UniProt Q8IW41); details: at 0.1 µM
T1 sequence (whole entry): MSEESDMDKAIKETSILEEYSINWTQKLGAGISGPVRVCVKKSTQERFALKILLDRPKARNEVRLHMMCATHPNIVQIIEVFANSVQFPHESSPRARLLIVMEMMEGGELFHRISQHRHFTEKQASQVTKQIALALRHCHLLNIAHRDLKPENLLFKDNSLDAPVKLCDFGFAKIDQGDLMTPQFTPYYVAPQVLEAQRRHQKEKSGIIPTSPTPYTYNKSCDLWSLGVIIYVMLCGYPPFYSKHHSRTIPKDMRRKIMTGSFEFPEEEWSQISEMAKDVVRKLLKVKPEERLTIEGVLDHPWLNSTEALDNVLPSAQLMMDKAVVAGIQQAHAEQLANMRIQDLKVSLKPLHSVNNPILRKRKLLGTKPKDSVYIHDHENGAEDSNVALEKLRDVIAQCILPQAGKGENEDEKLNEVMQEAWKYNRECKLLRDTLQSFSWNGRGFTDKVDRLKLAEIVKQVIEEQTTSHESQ

[5] = target: T1, MAP kinase-activated protein kinase 5 (Homo sapiens); details: at 1 µM
[6] = target: Serine/threonine-protein kinase SIK1 (Homo sapiens) (UniProt P57059); details: at 0.1 µM
Chain of Serine/threonine-protein kinase SIK1 (Homo sapiens) (P57059 whole entry): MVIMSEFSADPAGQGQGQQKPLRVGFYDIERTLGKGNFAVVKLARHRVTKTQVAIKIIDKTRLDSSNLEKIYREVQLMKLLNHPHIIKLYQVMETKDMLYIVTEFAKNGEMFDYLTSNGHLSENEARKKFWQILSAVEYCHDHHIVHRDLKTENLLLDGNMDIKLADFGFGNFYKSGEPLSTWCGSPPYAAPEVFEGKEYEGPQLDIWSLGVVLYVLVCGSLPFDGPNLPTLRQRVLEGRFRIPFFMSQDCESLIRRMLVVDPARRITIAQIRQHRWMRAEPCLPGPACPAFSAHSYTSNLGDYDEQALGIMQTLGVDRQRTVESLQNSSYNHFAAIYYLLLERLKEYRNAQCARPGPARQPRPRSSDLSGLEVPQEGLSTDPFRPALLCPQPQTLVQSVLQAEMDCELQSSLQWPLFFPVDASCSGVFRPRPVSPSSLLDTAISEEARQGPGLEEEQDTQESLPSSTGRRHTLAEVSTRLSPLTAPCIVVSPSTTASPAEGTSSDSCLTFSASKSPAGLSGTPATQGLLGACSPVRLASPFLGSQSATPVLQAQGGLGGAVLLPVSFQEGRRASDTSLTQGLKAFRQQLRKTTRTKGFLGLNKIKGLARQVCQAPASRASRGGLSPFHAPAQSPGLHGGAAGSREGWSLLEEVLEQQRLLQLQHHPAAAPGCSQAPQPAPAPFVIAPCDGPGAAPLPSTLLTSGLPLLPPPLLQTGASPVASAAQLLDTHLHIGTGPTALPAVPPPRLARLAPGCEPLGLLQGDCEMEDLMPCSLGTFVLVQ

[7] = target: Serine/threonine-protein kinase SIK1 (Homo sapiens) (UniProt P57059); details: at 1 µM
[8] = target: Serine/threonine-protein kinase SIK2 (Homo sapiens) (UniProt Q9H0K1); details: at 0.1 µM
Chain of Serine/threonine-protein kinase SIK2 (Homo sapiens) (Q9H0K1 whole entry, looked up): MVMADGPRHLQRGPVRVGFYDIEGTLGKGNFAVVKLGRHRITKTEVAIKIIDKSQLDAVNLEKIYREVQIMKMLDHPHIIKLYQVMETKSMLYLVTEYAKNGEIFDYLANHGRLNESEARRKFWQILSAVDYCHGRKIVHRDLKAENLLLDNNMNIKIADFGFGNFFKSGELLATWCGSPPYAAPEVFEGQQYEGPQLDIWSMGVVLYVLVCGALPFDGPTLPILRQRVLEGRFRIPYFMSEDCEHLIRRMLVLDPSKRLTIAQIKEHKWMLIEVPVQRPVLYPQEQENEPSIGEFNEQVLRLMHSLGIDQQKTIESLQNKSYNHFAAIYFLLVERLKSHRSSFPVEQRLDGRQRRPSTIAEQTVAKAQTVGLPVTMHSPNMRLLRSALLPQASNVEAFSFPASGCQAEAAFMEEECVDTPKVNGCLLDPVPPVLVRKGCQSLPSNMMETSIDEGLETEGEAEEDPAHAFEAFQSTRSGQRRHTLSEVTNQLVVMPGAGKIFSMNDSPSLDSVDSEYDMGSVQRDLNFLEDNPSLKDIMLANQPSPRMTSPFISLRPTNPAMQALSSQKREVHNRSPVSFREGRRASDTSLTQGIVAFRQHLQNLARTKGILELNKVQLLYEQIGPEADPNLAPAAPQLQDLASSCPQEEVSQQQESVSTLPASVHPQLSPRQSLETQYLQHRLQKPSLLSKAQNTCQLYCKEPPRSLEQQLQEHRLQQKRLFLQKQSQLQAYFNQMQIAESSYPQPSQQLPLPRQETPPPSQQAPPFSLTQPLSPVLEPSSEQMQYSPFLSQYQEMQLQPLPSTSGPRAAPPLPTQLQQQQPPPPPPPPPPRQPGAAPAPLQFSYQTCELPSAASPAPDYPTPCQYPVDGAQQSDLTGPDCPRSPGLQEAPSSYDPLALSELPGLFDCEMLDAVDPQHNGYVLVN

[9] = target: Serine/threonine-protein kinase SIK2 (Homo sapiens) (UniProt Q9H0K1); details: at 1 µM
[10] = target: T2, Serine/threonine-protein kinase TBK1 (Homo sapiens) (UniProt Q9UHD2); details: at 1 µM
T2 sequence (whole entry): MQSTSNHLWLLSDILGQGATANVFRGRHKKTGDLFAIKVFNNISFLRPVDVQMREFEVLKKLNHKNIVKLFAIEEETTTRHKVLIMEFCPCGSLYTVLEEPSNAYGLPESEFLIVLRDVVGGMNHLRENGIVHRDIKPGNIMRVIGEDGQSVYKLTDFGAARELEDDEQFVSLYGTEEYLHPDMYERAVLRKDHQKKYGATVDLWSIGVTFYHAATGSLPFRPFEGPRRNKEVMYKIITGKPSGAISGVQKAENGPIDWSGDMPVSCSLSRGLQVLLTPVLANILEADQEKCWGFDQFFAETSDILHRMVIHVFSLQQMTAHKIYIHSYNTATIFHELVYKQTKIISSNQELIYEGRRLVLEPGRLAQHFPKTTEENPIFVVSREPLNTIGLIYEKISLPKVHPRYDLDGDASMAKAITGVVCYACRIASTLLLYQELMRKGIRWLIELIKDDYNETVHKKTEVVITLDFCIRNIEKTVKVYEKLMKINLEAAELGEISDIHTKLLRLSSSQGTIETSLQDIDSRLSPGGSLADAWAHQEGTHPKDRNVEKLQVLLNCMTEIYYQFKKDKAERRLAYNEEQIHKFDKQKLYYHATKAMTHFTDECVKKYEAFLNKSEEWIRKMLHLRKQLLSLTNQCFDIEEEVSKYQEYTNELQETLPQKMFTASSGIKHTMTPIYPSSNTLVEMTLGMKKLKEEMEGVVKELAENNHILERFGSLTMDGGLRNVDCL

[11] = target: T3, Testis-specific serine/threonine-protein kinase 1 (Homo sapiens) (UniProt Q9BXA7); details: at 0.1 µM
T3 sequence (whole entry): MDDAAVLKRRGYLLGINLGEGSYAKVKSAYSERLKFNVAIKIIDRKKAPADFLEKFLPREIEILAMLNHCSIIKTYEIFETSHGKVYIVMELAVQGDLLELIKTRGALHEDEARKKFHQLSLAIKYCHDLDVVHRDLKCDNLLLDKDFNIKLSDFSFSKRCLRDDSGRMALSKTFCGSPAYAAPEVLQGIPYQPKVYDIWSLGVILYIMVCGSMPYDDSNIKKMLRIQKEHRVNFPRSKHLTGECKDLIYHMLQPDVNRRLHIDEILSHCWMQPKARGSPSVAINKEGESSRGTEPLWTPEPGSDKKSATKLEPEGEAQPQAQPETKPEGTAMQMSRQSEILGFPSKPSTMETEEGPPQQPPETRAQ

[12] = target: T3, Testis-specific serine/threonine-protein kinase 1 (Homo sapiens); details: at 1 µM
[13] = target: T4, Testis-specific serine/threonine-protein kinase 2 (Homo sapiens) (UniProt Q96PF2); details: at 0.1 µM
T4 sequence (whole entry): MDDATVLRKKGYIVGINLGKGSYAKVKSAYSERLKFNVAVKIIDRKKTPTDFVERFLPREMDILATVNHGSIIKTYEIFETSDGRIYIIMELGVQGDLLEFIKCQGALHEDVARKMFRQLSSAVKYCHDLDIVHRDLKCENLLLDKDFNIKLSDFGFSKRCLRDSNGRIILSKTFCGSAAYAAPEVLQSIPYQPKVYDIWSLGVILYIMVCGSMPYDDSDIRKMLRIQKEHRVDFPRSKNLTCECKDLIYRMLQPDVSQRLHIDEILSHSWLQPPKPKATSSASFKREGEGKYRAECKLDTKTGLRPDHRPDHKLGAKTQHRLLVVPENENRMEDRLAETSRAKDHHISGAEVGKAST

[14] = target: T4, Testis-specific serine/threonine-protein kinase 2 (Homo sapiens); details: at 1 µM
[15] = target: Casein kinase I isoform alpha (Homo sapiens) (UniProt P48729); details: at 0.1 µM
Chain of Casein kinase I isoform alpha (Homo sapiens) (P48729 2-337 limits assumed): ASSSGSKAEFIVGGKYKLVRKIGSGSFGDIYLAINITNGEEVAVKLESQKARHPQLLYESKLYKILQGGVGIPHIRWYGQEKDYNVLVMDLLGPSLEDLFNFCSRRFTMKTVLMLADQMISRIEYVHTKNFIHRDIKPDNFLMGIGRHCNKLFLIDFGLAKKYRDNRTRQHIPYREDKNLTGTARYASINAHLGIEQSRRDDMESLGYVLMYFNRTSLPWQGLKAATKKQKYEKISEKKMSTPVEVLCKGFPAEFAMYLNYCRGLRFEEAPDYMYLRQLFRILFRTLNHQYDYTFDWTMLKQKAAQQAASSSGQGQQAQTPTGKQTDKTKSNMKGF

[16] = target: Casein kinase I isoform alpha (Homo sapiens) (UniProt P48729); details: at 1 µM
[17] = target: Casein kinase I isoform gamma-1 (Homo sapiens) (UniProt Q9HCP0); details: at 0.1 µM
Chain of Casein kinase I isoform gamma-1 (Homo sapiens) (Q9HCP0 whole entry, looked up, canonical isoform): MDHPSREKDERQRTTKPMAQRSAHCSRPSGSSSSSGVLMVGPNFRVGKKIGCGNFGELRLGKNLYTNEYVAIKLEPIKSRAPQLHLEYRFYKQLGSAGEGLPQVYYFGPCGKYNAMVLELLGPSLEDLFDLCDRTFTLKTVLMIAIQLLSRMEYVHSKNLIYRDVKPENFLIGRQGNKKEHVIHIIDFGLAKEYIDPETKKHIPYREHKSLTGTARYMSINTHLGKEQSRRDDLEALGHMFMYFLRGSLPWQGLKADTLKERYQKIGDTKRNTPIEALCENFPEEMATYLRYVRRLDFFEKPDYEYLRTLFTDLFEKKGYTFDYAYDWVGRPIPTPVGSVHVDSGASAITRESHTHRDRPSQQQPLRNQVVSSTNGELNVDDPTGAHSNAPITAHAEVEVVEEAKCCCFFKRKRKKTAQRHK

[18] = target: Casein kinase I isoform gamma-1 (Homo sapiens) (UniProt Q9HCP0); details: at 1 µM
[19] = target: Casein kinase I isoform gamma-2 (Homo sapiens) (UniProt P78368); details: at 0.1 µM;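 also: values are mean inhibition figures reported as part of the GSK PKIS dataset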
Chain of Casein kinase I isoform gamma-2 (Homo sapiens) (P78368 whole entry, looked up, canonical isoform): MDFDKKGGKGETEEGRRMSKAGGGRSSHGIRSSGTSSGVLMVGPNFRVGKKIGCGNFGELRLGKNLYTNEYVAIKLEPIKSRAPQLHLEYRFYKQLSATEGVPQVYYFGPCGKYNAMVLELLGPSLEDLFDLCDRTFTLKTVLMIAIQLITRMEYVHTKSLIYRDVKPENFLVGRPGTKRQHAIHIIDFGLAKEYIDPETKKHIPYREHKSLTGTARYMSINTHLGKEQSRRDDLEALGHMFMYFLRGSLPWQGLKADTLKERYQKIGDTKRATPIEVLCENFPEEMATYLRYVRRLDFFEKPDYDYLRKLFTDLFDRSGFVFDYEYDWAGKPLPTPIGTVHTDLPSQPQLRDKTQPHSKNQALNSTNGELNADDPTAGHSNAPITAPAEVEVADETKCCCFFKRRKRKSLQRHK

[20] = target: T2, Serine/threonine-protein kinase TBK1 (Homo sapiens); details: at 0.1 µM

Chain of Serine/threonine-protein kinase pim-2 (Homo sapiens) (Q9P1W9 whole entry, looked up): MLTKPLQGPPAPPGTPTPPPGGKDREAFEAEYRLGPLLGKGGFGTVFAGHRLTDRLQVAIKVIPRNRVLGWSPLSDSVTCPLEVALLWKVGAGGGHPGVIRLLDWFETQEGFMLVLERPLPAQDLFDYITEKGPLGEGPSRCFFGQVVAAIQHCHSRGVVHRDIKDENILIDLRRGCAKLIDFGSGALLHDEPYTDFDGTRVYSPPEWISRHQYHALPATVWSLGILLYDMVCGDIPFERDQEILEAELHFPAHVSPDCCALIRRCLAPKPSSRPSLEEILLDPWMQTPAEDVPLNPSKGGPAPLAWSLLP

Compound | inhibition [1] [%] | inhibition [2] [%] | inhibition [3] [%] | inhibition [4] [%] | inhibition [5] [%] | inhibition [6] [%] | inhibition [7] [%] | inhibition [8] [%] | inhibition [9] [%] | inhibition [10] [%] | inhibition [11] [%] | inhibition [12] [%] | inhibition [13] [%] | inhibition [14] [%] | inhibition [15] [%] | inhibition [16] [%] | inhibition [17] [%] | inhibition [18] [%] | inhibition [19] [%] | inhibition [20] [%]
COC(=O)Nc1nc2cc(Oc3cccc(NC(=O)Nc4cc(C(F)(F)F)ccc4F)c3)ccc2[nH]1 | 0.76 | 0.14 | 0.51 | -0.26 | -2.14 | 0.37 | 2.51 | -0.54 | 3.76 | 4.23 | -0.26 | -0.63 | -0.42 | -1.58 | -1.03 | -0.8 | 0.24 | 0.48 | -0.21 | –
COc1ccc(-c2ccncc2)cc1C(N)=O | -0.52 | -0.49 | 3.33 | 1.23 | 1.1 | 3.59 | 9.53 | 3.27 | 4.53 | 2.44 | 5.12 | 3.57 | 3.23 | 1.75 | 4.33 | 10.2 | 3.94 | 4.04 | 3.53 | 2.55
NS(=O)(=O)c1ccc(N/N=C2\C(=O)Nc3ccc(C(=O)NCCc4c[nH]cn4)cc32)cc1 | 24.7 | 4.71 | 44.7 | 1.41 | 2.5 | 11.7 | 32.5 | 6.36 | 16.9 | 26.8 | 6.64 | 11.2 | 3.37 | 1.67 | 9.71 | 8.41 | 4.44 | 9.85 | 3.01 | 3.67
CS(=O)(=O)CCNCc1nc(-c2ccc3ncnc(Nc4ccc(F)c(Cl)c4)c3c2)cs1 | -0.01 | 0.66 | 6.45 | 0.35 | 1.43 | 8.44 | 8.78 | 3.22 | 2.57 | 2.28 | 1.9 | 0.45 | 0.45 | 1.08 | 0.89 | 1.04 | 1.14 | 1.55 | 1.92 | 1.85
NCc1ccc(-c2nc(-c3ccc(Cl)c(O)c3)c(-c3ccncc3)[nH]2)cc1 | 1.13 | -1.17 | -0.73 | -0.17 | -1.34 | 0.32 | 3.96 | -0.81 | 8.19 | 1.76 | 0.52 | 0.46 | -0.98 | -1.3 | 3.06 | 15.7 | 0.41 | 2.73 | 0.27 | -1.21
CC1=C(C(=O)Nc2ccc3[nH]ncc3c2)C(c2ccc(Cl)c(Cl)c2)CC(=O)N1 (centres undefined) | -1.37 | -0.64 | -1.31 | 0.08 | -1.02 | 6.5 | 2.84 | -0.93 | 2.87 | 0.46 | 2.84 | -0.6 | 1.93 | -1.29 | -1.74 | 1.97 | 0.83 | 1.68 | 0.32 | -0.19
COc1cc2ncn(-c3cc(O[C@@H](C)c4ccccc4Cl)c(C(N)=O)s3)c2cc1OC | 0.91 | 0.03 | 4.24 | 1.26 | 1.22 | 6.27 | 18.1 | 2.99 | 12 | 27 | 3.02 | 5.73 | 1.37 | 1.24 | 4.77 | 4.44 | 4.61 | 5.05 | 4.07 | 4.39
